Our source for the Potency and activity, negative = inhibition values is PubChem BioAssay AID504332 (National Center for Advancing Translational Sciences (NCATS), 2011).

In all, about 350,000 compounds went through this assay and about 31,000 (8.9%) were called active. Where a call stands in place of a potency, no number is given. Inconclusive results (about 15%) are left out. This is one part of a sample in which actives are shown more often than they occur. Unmarked numbers belong to inactive results. Calls come from the whole dose curve; as a rule, active = well fitted inhibition curve with a large enough effect; inconclusive = small, poorly fitted or top-dose-only effect; inactive = no such curve, though single readings can be large or run the other way.
Potency is the fitted concentration of half-maximal effect.

The target in this assay is Histone-lysine N-methyltransferase EHMT2 (Homo sapiens) (UniProt Q96KQ7). Put plainly: qHTS Assay for Inhibitors of Histone Lysine Methyltransferase G9a. Note: nearly all actives have a fitted effect of over 75% in size. The conditions noted are these: G9a H3K9 monomethylation, AlphaScreen, 2 h; series mostly up to 59 µM. In outline: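 Step 1: enzyme (final 20 nM) with compound, 15 min RT. Step 2: substrate peptide 500 nM and SAM 20 uM, 2 h RT. Step 3: anti-H3K9me1 antibody and AlphaScreen beads, 10 min, then plate read.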
Histone-lysine N-methyltransferase EHMT2 (Homo sapiens), sequence (Q96KQ7 913-1193 limits assumed): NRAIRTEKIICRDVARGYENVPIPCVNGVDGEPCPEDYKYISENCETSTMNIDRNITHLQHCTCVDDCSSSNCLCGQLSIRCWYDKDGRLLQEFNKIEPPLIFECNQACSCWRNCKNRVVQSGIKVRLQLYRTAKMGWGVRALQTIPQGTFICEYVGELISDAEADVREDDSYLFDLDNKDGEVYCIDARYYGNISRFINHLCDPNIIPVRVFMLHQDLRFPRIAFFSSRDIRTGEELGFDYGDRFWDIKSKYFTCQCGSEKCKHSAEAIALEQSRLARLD
For orientation: In qHTS, concentration-response curves come from the screen itself.
For the compound `CCc1nn(CC(=O)N2CCN(c3ccc(Cl)cc3)CC2)c(=O)c2cc3occc3n12`, the Potency entry was “inactive”.

For `Cc1cn(C)c(CC(=O)NCc2ccc(Cl)cc2)c1C(=O)O`, the Potency entry is “inactive”.

Take `Cn1nnnc1SCc1cc(=O)[nH]c2ccccc12`: the Potency result is “inactive”.

Consider `COc1cccc2cc(C(N)=O)/c(=N\NC(=O)c3ccccc3)oc12`, for which the Potency result was “inactive”.

Consider `Cc1cc2c(cc3c(SCc4cccc(Cl)c4)nnc(C)n32)o1`, for which the Potency is 7.08 µM (active).

Regarding `COc1ccc(-c2cc(C(F)(F)F)nc(SCC(=O)N(C)Cc3ccccc3)n2)cc1OC`, the Potency entry was “inactive”.

For the compound `Cc1ccc(CN(Cc2cccnc2)C(=S)Nc2cc(Cl)ccc2C)cc1`, the Potency result is “inactive”.

Turning to `COc1ccc(C(=O)OCC(=O)Nc2ccc3[nH]c(=O)[nH]c3c2)c(OC)c1OC`, the activity, negative = inhibition is 4.23% [at 0.501 µM].

As for `CCOC(=O)CSc1ccccn1`, the Potency was 39.8 µM (active).

As to `CC1=C(C(=O)Nc2ccccc2)C(c2cccs2)C(C#N)=C(SCC#N)N1` (stereo not drawn), the Potency was 12.6 µM (active).

Take `Brc1ccc(-c2nn[nH]n2)cc1`: the Potency entry was “inactive”.

On to `COc1cc(NC(=O)CCn2nc(C)cc2C)cc(OC)c1OC`, for which the Potency entry was “inactive”.

With `O=C(/C=C/c1ccccc1[N+](=O)[O-])OC1CCCCC1=O` (stereo not drawn), the Potency result is “inactive”.

Take `CSc1ccccc1NC(=O)C(C)N1C(=O)c2ccccc2S1(=O)=O` (stereo not drawn): the activity, negative = inhibition was 9.9% [at 102 µM].

In the case of `Cc1cccc(NC(=O)Cn2nc(-c3ccc(Cl)cc3)c3ccccc3c2=O)c1`, the Potency entry is “inactive”.

As to `CC(C)n1c(-c2cccs2)nc2ccccc21`, the Potency entry was “inactive”.

As to `Cc1c(CNC(C)c2ccccc2)c(C(=O)O)c(C)n1Cc1c(F)cccc1Cl` (stereo not drawn), the Potency entry was “inactive”.

As to `O=C(COc1ccc(Cl)cc1)Nc1ccc2c(c1)OCO2`, the Potency result is “inactive”.

`CCOC(=O)c1ccccc1NC(=O)COC(=O)C(Cc1c[nH]c2ccccc12)NC(C)=O` (stereo not drawn): the Potency result is “inactive”.

Take `COCc1cc(=O)oc2cc(NS(=O)(=O)c3ccc(C)cc3)ccc12`: the Potency result is “inactive”.

`COc1cccc(N2CCN(C(=O)CCCCCn3c(=O)[nH]c4ccccc4c3=O)CC2)c1`: the Potency entry was “inactive”.

Turning to `C=CCNc1nnc(C)c2ccccc12`, the Potency entry was “inactive”.

Consider `O=C(Nc1sc2c(c1-c1nc3ccccc3[nH]1)CCCC2)C1CC1`, for which the Potency was 50.1 µM (active).

Consider `COc1ccc(CC(NC(C)=O)C(=O)NC2CCN(C(=O)c3ccc(Cl)cc3)CC2)cc1` (stereo not drawn), for which the Potency entry was “inactive”.

With `CC1CCN(C(=S)c2ccc(-c3ccc(Cl)cc3Cl)o2)CC1`, the Potency was 8.91 µM (active).

Regarding `Nc1nnnn1/N=C/c1cc([N+](=O)[O-])ccc1O`, the activity, negative = inhibition was -3.14% [at 102 µM].

On to `O=C(Cc1cc(=O)[nH][nH]1)N/N=C/c1ccccc1[N+](=O)[O-]`, for which the Potency entry was “inactive”.

As to `Cc1cccc(Nc2cc(C)nc(-n3nc(C)cc3C)n2)c1`, the Potency result is “inactive”.

`CCN(CC)CCCNC(=O)c1ccc2c(=O)n(Cc3ccc4c(c3)OCO4)c(=S)[nH]c2c1`: the Potency is 31.6 µM (active).

On to `Cc1cccc(NC(=O)CN2CCCN(S(=O)(=O)c3ccc(Br)s3)CC2)c1`, for which the Potency is 39.8 µM (active).

As to `N#CC1=C(N)Oc2[nH]c(=S)[nH]c(=O)c2C12C(=O)Nc1ccccc12` (stereo not drawn), the Potency was 35.5 µM (active).

In the case of `CCc1ccc(C(=O)COC(=O)c2ccco2)cc1`, the activity, negative = inhibition is 3.44% [at 102 µM].

With `O=C(Nc1cccc(C(F)(F)F)c1)c1cc(Br)cc(Br)c1O`, the activity, negative = inhibition was -37% [at 12.7 µM].

Turning to `CCn1cc(C(=O)N2CC(C)CC(C)C2)c(=O)c2cc(S(=O)(=O)N3CCCC3)ccc21` (stereo not drawn), the Potency entry was “inactive”.

Take `Cc1nc(SCc2ccc(F)cc2)c([N+](=O)[O-])[nH]1`: the Potency is 25.1 µM (active).

Regarding `CCOc1ccc2nc(Nc3nc4ccc(NC(C)=O)cc4s3)sc2c1`, the Potency entry was “inactive”.

In the case of `CCOC(=O)CCCNC(=O)COC(=O)/C=C/c1ccc2c(c1)OCO2`, the activity, negative = inhibition is 2.73% [at 102 µM].

Take `O=S(=O)(NCCS(=O)(=O)N1CCN(c2ccccc2)CC1)c1ccc(F)cc1`: the Potency result was “inactive”.

For `COC(=O)c1c(NC(=O)CCCOc2ccccc2)sc2c1CCC(C)C2` (stereo not drawn), the Potency entry is “inactive”.

On to `CN1CN(C)c2ccc([N+](=O)[O-])c3cccc1c23`, for which the Potency was 50.1 µM (active).

Turning to `CCCn1c(C)cc(-c2csc(NC(=O)CCc3nc4ccccc4c(=O)[nH]3)n2)c1C`, the Potency is 25.1 µM (active).

`O=[N+]([O-])c1ccccc1/C=C/CN1CCC(O)CC1`: the Potency was 39.8 µM (active).

For `Cc1ccc2c(=O)cc(C(=O)Nc3sc4c(c3C(=O)NCc3cccnc3)CCCC4)oc2c1`, the Potency entry was “inactive”.

Turning to `O=C(CN1CCCCC1)Nc1ccccc1C(=O)NC1CC1`, the Potency entry is “inactive”.

`Cc1ccc(CCNC(=O)c2ccc(CNS(=O)(=O)c3ccc(C)cc3)cc2)cc1`: the Potency result is “inactive”.

For the compound `COc1cc(OC)cc(-c2nc3nc(C)c(CCC(=O)Nc4ccccc4)c(C)n3n2)c1`, the Potency result is “inactive”.

`O=C(CC1C(=O)NCCN1Cc1ccc(-c2ccccc2)cc1)NCC1CCOCC1` (stereo not drawn): the Potency result was “inactive”.

With `O=C1COc2ccc(C(=O)CSc3ccc(Br)cc3)cc2N1`, the activity, negative = inhibition was 8.05% [at 12.7 µM].

On to `CCCCOc1ccc(CN2C(=O)C(=O)c3cc(Br)cc(C)c32)cc1OC`, for which the Potency is 6.31 µM (active).

Consider `Cc1ccc(-c2cn3c(n2)sc2cc(C(=O)NCc4cccs4)ccc23)c(C)c1`, for which the Potency entry was “inactive”.

For `CC(CN1CCC(n2nccc2NC(=O)C2CCCC2)CC1)c1ccccc1` (stereo not drawn), the activity, negative = inhibition is 39.2% [at 102 µM].

As to `CC(C)Cn1c(N)c(C(=O)COC(=O)C2CCCN2C(=O)c2cccs2)c(=O)n(C)c1=O` (stereo not drawn), the Potency result was “inactive”.

Regarding `Cc1ccc(S(=O)(=O)n2nc(-c3ccc(Cl)cc3)nc2NCc2ccccc2)cc1`, the Potency entry was “inactive”.

In the case of `CCCN(CCC)CCNC(=O)c1ccc2c(c1)NC(=O)C(CS(=O)(=O)Cc1cccc(Br)c1)N2` (stereo not drawn), the Potency is 25.1 µM (active).

Consider `OCC[C@H]1C[C@@H](O)[C@H](O)[C@]2(OCCCc3ccccc32)O1`, for which the activity, negative = inhibition was -3% [at 12.7 µM].

Consider `Cc1ccc2c(c1)c1ncn(Cc3ccc(F)cc3)c(=O)c1n2C`, for which the Potency entry was “inactive”.

Consider `CCOc1ccc(CN2CCN(Cc3ccc4cc(F)ccc4n3)CC2CCO)cc1` (stereo not drawn), for which the Potency entry was “inactive”.

For `COC(=O)CCc1sc(Nc2ccc(Br)cc2)nc1-c1ccc(OC)cc1`, the Potency was 35.5 µM (active).

Consider `CCc1ccccc1NC(=O)c1cnn(-c2ccc(F)cc2)c1C1CCNCC1`, for which the Potency entry is “inactive”.

For `COc1ccc(NS(=O)(=O)c2ccc(NC(C)=O)cc2)cc1OC`, the Potency entry was “inactive”.

Consider `CCOC(=O)N1CCN(C(=O)C2CCN(S(=O)(=O)c3cc(Cl)ccc3OCC)CC2)CC1`, for which the Potency result was “inactive”.

`O=C(COc1ccccc1Cl)Nc1ccccc1C(=O)NC1CC1`: the Potency entry was “inactive”.

For `COc1ccc(-c2nonc2NC(=O)c2oc3ccc(F)cc3c2C)cc1OC`, the Potency result was “inactive”.

For the compound `CCc1ccccc1NS(=O)(=O)c1ccc2nc(-c3ccccc3)[nH]c2c1`, the Potency entry is “inactive”.

For the compound `Cc1ccc(S(=O)(=O)N2CCN(c3ccccc3)CC2)cc1C`, the activity, negative = inhibition was 2.79% [at 102 µM].

As to `O=C(c1cccnc1NCc1ccccc1)N1CCOCC1`, the Potency entry was “inactive”.

Take `COc1cc(/C=C2/C(=O)NN(c3ccc(F)cc3)C2=O)cc([N+](=O)[O-])c1O`: the Potency was 39.8 µM (active).

Turning to `O=C(NCc1ccccc1)C(c1ccco1)N(C(=O)c1csnn1)c1ccccc1F` (stereo not drawn), the Potency result is “inactive”.

With `CCOC(=O)C1CN(S(=O)(=O)c2ccc(OC)cc2)c2cc(Cl)ccc2O1` (stereo not drawn), the activity, negative = inhibition is 34.7% [at 102 µM].

Regarding `CC1CCCCC1NC(=O)c1cn(C)c2ccc(S(=O)(=O)N3CCOCC3)cc2c1=O` (stereo not drawn), the Potency entry was “inactive”.

Take `CCc1nnc(NC(=O)CCC(=O)N2CCN(c3cc(C)ccc3C)CC2)s1`: the Potency result was “inactive”.

For `CCc1ccc(Nc2nnc(SCC(=O)c3ccc4c(c3)NC(=O)CO4)s2)cc1`, the Potency was 15.8 µM (active).

Consider `Cc1cc(N2CCN(c3cccc(C(F)(F)F)c3)CC2)n2nc(-c3ccccc3)nc2n1`, for which the Potency entry is “inactive”.

Take `Nc1nc(SCC(=O)NN(c2ccccc2)c2ccccc2)n[nH]1`: the Potency entry is “inactive”.

Turning to `Cc1ccc2cc(C#N)c(SCC(=O)NCC3CCCO3)nc2c1C` (stereo not drawn), the Potency entry was “inactive”.

In the case of `CCOC(=O)c1cc2c(=O)n3ccccc3nc2n(CCCOC)c1=NC(=O)C(C)Oc1ccccc1` (stereo not drawn), the Potency result is “inactive”.

For `CCOC(=O)Cn1c(=O)n(C2CCCCC2)c2nc(-c3cccc(OC)c3)nc(C(N)=O)c21`, the Potency result is “inactive”.

With `COc1ccccc1NC(=O)c1ccc(N2CC3CC(C2)c2cccc(=O)n2C3)c(NC(=O)c2cccnc2)c1` (stereo not drawn), the Potency was 15.8 µM (active).

Turning to `Cn1c(=O)nc2n(-c3ccc(Br)cc3)c3cccc(Cl)c3cc-2c1=O`, the Potency result is “inactive”.

With `CC1CCCC(C)N1C(=O)CSc1nnnn1C1CCCC1` (stereo not drawn), the Potency entry is “inactive”.

With `CSc1ccc(C2C(C(=O)Nc3ccccc3)=C(C)Nc3nc4ccccc4n32)cc1` (stereo not drawn), the Potency entry was “inactive”.

Consider `O=C(N[C@@H](Cc1ccccc1)C(=O)OCc1ccccc1)c1nc[nH]c1C(=O)N[C@@H](Cc1ccccc1)C(=O)OCc1ccccc1`, for which the Potency entry is “inactive”.

For the compound `CCOc1ccc(NC(=O)C(CC(C)C)N2Cc3ccccc3C2=O)cc1` (stereo not drawn), the Potency entry was “inactive”.

`Cc1cc(OCC(=O)N2CCN(c3ncccn3)CC2)ccc1Cl`: the Potency result is “inactive”.

As for `Cc1nc(-c2ccccc2)sc1-c1nc(-c2ccccc2)ncc1S(=O)(=O)c1ccccc1`, the activity, negative = inhibition was -34.6% [at 102 µM].

Turning to `CCCOc1ccccc1-c1nc(SCCC(=O)O)n[nH]1`, the Potency was 11.2 µM (active).

Consider `Cc1ccc2nc(-c3ccc(NC(=O)CN(C)S(=O)(=O)c4ccccc4)cc3)sc2c1`, for which the activity, negative = inhibition is 2.87% [at 102 µM].

For the compound `CCc1cc2c(cc(C(=O)OC)n2Cc2nc(-c3ccc(C)cc3)oc2C)s1`, the Potency entry was “inactive”.

With `Cc1ccccc1CNC(=O)c1ccc(NC(=O)N2CCCCc3ccccc32)cc1`, the Potency entry was “inactive”.

Take `CN(C)S(=O)(=O)c1cccc(NC(=S)N/N=C/C(=O)c2ccccc2)c1`: the Potency entry is “inactive”.

Take `O=C(COC(=O)CCOc1ccccc1)Nc1cc(S(=O)(=O)N2CCCCC2)ccc1Cl`: the activity, negative = inhibition is 4.58% [at 2.33 µM].

As to `O=C(CCc1ccccc1)NCCc1cccs1`, the Potency entry was “inactive”.

For the compound `COc1cccc(N2CC(NS(=O)(=O)c3cccs3)CC2=O)c1` (stereo not drawn), the Potency entry is “inactive”.

As to `CN(Cc1ccccc1)C(=O)CCS(=O)(=O)c1cc(Br)cc2c1N(C(=O)C1CC1)CC2`, the Potency result is “inactive”.

`CN(C)c1ccc(C(CC(=O)O)C(=O)O)cc1` (stereo not drawn): the Potency is 56.2 µM (active).

In the case of `Cc1cc(=O)n(C)c(=O)n1CCCNc1ccccc1`, the Potency was 15.8 µM (active).

In the case of `CN(Cc1cccs1)C(=O)CN1C(=O)c2ccccc2S1(=O)=O`, the activity, negative = inhibition was -6.03% [at 2.33 µM].

Turning to `O=C(COc1ccccc1)Nc1cc2c3c(c1)CC(=O)N3CCC2`, the Potency entry was “inactive”.
